Measurements taken from PubChem BioAssay AID602304 (NMMLSC, 2012).
Measured potencies and affinities stand elsewhere. Activity calls are given as the source filed them. The rule behind the calls is not given here.

assay: vacuolar alkalinization by V-ATPase blockade – S. cerevisiae, BCECF dye, powder set 1, dose response (AID 602304); settings: BCECF fluorescence; series mostly up to 100 µM; response, vacuolar pH increase: at the top concentration

response, vacuolar pH increase, inactive:
O=C(c1ccc([N+](=O)[O-])o1)N1CCN(c2ccccn2)CC1 12.2%
O=C(c1nc2ccccc2s1)N1CCN(c2nc3ccc(F)cc3s2)CC1 -0.84%
O=C(C1CCCCC1)N1CCN(c2nc3ccc(F)cc3s2)CC1 -0.47%
O=C(c1ccc(Br)s1)N1CCN(c2nc3ccc(F)cc3s2)CC1 14.7%
Cc1cc(C(=O)N2CCN(c3nc4ccc(F)cc4s3)CC2)n(C)n1 12.2%
O=C(c1ccno1)N1CCN(c2nc3ccc(F)cc3s2)CC1 -0.47%
Cc1cc(C(=O)N2CCN(c3nc4ccc(F)cc4s3)CC2)on1 20.2%
O=C(c1ccco1)N1CCN(c2nc3ccc(F)cc3s2)CC1 4.99%
O=C(c1ccc(Cl)s1)N1CCN(c2nc3ccc(F)cc3s2)CC1 12.2%
O=C(c1cccs1)N1CCN(c2nc3ccc(F)cc3s2)CC1 8.03%
CS(=O)(=O)c1cccc2sc(N3CCN(C(=O)c4ccc([N+](=O)[O-])o4)CC3)nc12 1.7%
O=C(c1cnccn1)N1CCN(c2nc3ccc(F)cc3s2)CC1 4.95%
Cc1cc(C(=O)N2CCN(c3nc4ccc(F)cc4s3)CC2)nn1C 0.97%
O=C(C1CC1)N1CCN(c2nc3ccc(F)cc3s2)CC1 -0.84%
CC(C)(C)C(=O)N1CCN(c2nc3ccc(F)cc3s2)CC1 1.95%
Cc1cc(C(=O)N2CCN(c3nc4ccc(F)cc4s3)CC2)no1 3.47%
CS(=O)(=O)c1ccc2nc(N3CCN(C(=O)c4ccc([N+](=O)[O-])o4)CC3)sc2c1 -0.33%
O=C(c1ccc([N+](=O)[O-])o1)N1CCN(c2nccs2)CC1 28.2%
O=C(Nc1ccccc1N1CCOCC1)c1ccc([N+](=O)[O-])o1 8.93%
